# Only some compounds are listed: those with a hit (about 8.1% of all), similar ones and a draw of the others.
# KB-3-1 cytotox = qHTS assay for MDR1-selective chemotherapeutics: Primary screen using the parental adenocarcinoma cell KB-3-1. KB-3-1 viability, CellTiter-Glo ATP luminescence, 72 h. Potency, µM (titrated, usually from 46.1 µM), usual class: cytotoxic. actives 1.4% (n = 400,000). AID 1347075, 2019; further: nearly all actives have a fitted effect of over 60% in size
#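 Screening of KB-3-1 cells (DMEM, 10% FBS, phenol-red free) ran from lowest to highest compound concentration; after 72 h at 37 °C viability was read luminescently and curves fitted.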
# KB-V1 MDR tox = qHTS assay for MDR1-selective chemotherapeutics: Primary screen using the drug-selected MDR subline cells KB-V1 | KB-V1 MDR cells viability, CellTiter-Glo, 72 h | actives 3.4% (n = 400,000) | Potency, µM (highest dose often 46.1 µM), most hits filed as cytotoxic; further: nearly all actives have a fitted effect of over 60% in size
#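 KB-V1 cells (P-gp-expressing MDR subline of KB-3-1) in phenol-red-free DMEM with 10% FBS were exposed to library compounds over a concentration series for 72 h at 37 degrees C. Viability read by CellTiter-Glo luminescence; concentration-effect curves fitted after normalization.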
# SW480 rereplic = A quantitative high throughput screen for small molecules that induce DNA re-replication in SW480 colon adenocarcinoma cells; SW480 DNA re-replication, Hoechst DNA content imaging, 48 h; actives 1.8% (n = 340,000); Potency, µM (doses to about 46.1 µM), most hits filed as activators; further: nearly all actives have a fitted effect of over 55% in size
#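 SW480 cells exposed to compounds for 48 hr at 37 C, 5% CO2, then Hoechst-stained 40 min. Nuclear DNA content imaged by fluorescence scanning (405 nm excitation, 500-530 nm emission); re-replication scored as increased high-intensity nuclei.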
# ELG1 repair inh = qHTS screen for small molecules that inhibit ELG1-dependent DNA repair in human embryonic kidney (HEK293T) cells expressing luciferase-tagged ELG1; HEK293T ELG1-luciferase reporter, luminescence, 16 h; DNA damage induced by 5-fluorouridine; Potency, µM (highest dose often 46.1 µM), most hits filed as inhibitors; actives 2.3% (n = 330,000); further: nearly all actives have a fitted effect of over 55% in size
#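 Cells (2,000 per well) received 5-fluorouridine plus test compound or DMSO and were incubated 16 hr at 37 °C, 5% CO2. Luciferase activity was read by luminescence 30 min after ONE-Glo addition; signal suppression marked inhibition of damage-induced ELG1 function.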
# MCF10A rerep = A quantitative high throughput screen for small molecules that induce DNA re-replication in MCF 10a normal breast cells. MCF 10A DNA re-replication, Hoechst nuclear intensity, 48 h. Potency, µM (titrated, usually from 46.1 µM), usual class: activators. actives 2.9% (n = 350,000). AID 624296, 2012; further: nearly all actives have a fitted effect of over 50% in size
# Hits are given with their value; 0 = inactive; ? = inconclusive; - = no result shown; [ ] = remark or other dose. The call rests on the fitted dose curve; in most records, active means well fitted curve in the direction sought with a large enough effect; inconclusive means small, poorly fitted or top-dose-only effect, or another doubt; inactive means no such curve, though single readings can be large; an effect the other way counts as inactive or inconclusive.
SMILES,KB-3-1 cytotox,KB-V1 MDR tox,SW480 rereplic,ELG1 repair inh,MCF10A rerep
COc1ccc(-n2c(=O)c3ccccc3n(CC(=O)c3ccccc3)c2=O)cc1OC,0,0,0,0,0
Cc1nnc(SCCCN2C(=O)c3ccccc3C2=O)o1,0,0,0,0,0
COc1ccc2nc(SCc3cccc(C)c3)nc(C)c2c1,0,16µM,0,?,?
O=C(CSc1ncccc1-c1nc2ccccc2[nH]1)Nc1ccc2c(c1)OCCO2,0,9.2µM,0,0,0
O=S(=O)(c1ccccc1)c1nc(Nc2cccc(O)c2)sc1Cl,16µM,?,?,0,0
CCN(CC)C(=O)CSc1nc(-c2cccs2)cc(-c2cccs2)c1C#N,0,18.4µM,0,16.4µM,?
CCN(CC(=O)Nc1ccc(NC(C)=O)cc1)C(=O)c1ccccc1SCc1c(C)noc1C,0,0,0,0,0
Cc1cccc(N=C2NC(=O)CS2)c1,0,?,0,0,0
CC1(C)Cc2c(sc3nc(-c4cccs4)n(N)c(=O)c23)CO1,0,8.2µM,?,?,?
CCOc1ccc(NC(=O)C2CCN(S(=O)(=O)c3cccs3)CC2)cc1,?,?,0,0,0
C(=C/c1nccc2c1[nH]c1ccccc12)/c1ccc2c(c1)OCO2,0,0,21µM,?,?
O=[N+]([O-])c1ccccc1OCCCn1cnc2ccccc21,0,7.31µM,0,?,0
COc1ccc(-c2cc(C(F)(F)F)nc(S(=O)(=O)CCCC(=O)Nc3cc(C)on3)n2)cc1OC,0,0,?,?,3.7µM
Clc1ccc(C(c2ccccc2)c2c[nH]c3ccccc23)s1 (stereo unspecified),?,0,-,-,-
Cc1ccc(/C=C/C(=O)NC(=S)Nc2ccccc2C(=O)NC2CCCCC2)cc1,0,0,0,0,?
COC(=O)[C@@]1(Cc2ccc(F)cc2)[C@H]2c3cc(C(=O)N(C)C)n(CCF)c3C[C@H]2CN1C(=O)c1ccccc1,0,?,-,-,-
Cc1ccc2cc(C(c3nnnn3C3CCCC3)N(Cc3ccccc3)Cc3ccco3)c(=O)[nH]c2c1 (stereo unspecified),0,?,?,0,0
Cc1ccc2oc(=O)c(S(=O)(=O)c3ccc(F)cc3)cc2c1,0,0,-,-,-
COc1ccc(CCNc2nc(-c3ccncc3)cs2)cc1OC,0,?,0,?,0
COC(=O)c1c(C)[nH]c(C(=O)C(C)OC(=O)C2=NNC(=O)CC2)c1C (stereo unspecified),?,5.8µM,0,0,0
CCc1nc2ccc(C(=O)N3CCN(C)CC3)cn2c1N(C)CCCc1ccccc1,0,0,-,-,-
CC(=O)Nc1ccc(NC(=O)Cn2ccc([N+](=O)[O-])n2)cc1,0,0,0,0,0
Cc1ccc2cc3c(NC(=O)C4CCCO4)nn(CC(C)C)c3nc2c1 (stereo unspecified),0,0,?,?,?
CN1CC(c2ccccc2)C2(SC(=S)N(Cc3ccco3)C2=O)C12C(=O)Nc1ccccc12 (stereo unspecified),20.6µM,?,?,?,6.51µM
CCOC(=O)c1cnn2c(C(F)(F)F)cc(-c3ccc(Br)cc3)nc12,0,0,-,-,-
CCCOc1ccc(/C=N/NC(=O)CSCc2ccc([N+](=O)[O-])cc2)cc1OCC,0,16µM,0,23µM,0
COc1ccc(C(=O)NCC2(c3ccc(OC)c(OC)c3)CCCC2)cc1OC,0,?,-,-,-
COC(=O)c1nc(-c2ccc(C)cc2)oc1N(C)C,0,?,0,0,0
CCNc1nc(Oc2ccc(C#N)cc2)cc(C(F)(F)F)n1,18µM,3.3µM,0,0,0
Cc1coc2c(C)c3oc(=O)c(CCC(=O)NCCCn4ccnc4)c(C)c3cc12,0,0,?,0,0
